High-throughput results deposited in PubChem BioAssay by National Center for Advancing Translational Sciences (NCATS).
Rows were chosen to be rich in hits. Some 8.9% of all compounds tested hit in one or more screens of this group.
MCF10A rerep: inducers of DNA re-replication in MCF 10A breast cells. MCF 10A DNA re-replication, Hoechst nuclear intensity, 48 h. Potency, µM (top dose mostly 46.1 µM), for inactives: at the top dose activity, positive = re-replication, most hits filed as activators. 350,000 compounds, 2.9% hits; further: potency means the concentration at half of the fitted maximal effect; % of control where 0% means no effect; nearly all actives have a fitted effect of over 50% in size
D3 antag: D3 dopamine receptor (human) antagonism; D3R cells, DiscoveRx beta-arrestin luminescence, antagonist mode; active compounds read low; max response, negative = inhibition, %; 360,000 compounds, 2.5% hits; in the data active means max response below about -50%; inconclusive means no clear call, values can overlap the other calls; further: on the % scale 0 is the no-effect control and ±100 the full control effect
Target sequence (P35462 whole entry, looked up): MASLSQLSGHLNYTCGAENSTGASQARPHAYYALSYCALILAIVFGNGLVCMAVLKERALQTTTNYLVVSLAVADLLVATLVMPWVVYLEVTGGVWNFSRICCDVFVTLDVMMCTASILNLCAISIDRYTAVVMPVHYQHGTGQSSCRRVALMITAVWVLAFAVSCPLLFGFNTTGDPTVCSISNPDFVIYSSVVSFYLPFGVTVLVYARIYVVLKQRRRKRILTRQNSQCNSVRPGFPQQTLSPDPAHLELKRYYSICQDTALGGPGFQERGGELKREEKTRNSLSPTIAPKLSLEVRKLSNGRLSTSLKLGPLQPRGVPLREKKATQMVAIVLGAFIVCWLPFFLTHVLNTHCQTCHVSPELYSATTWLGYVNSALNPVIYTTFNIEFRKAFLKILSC
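Cells plated overnight at 1500 cells/well, then exposed to library compounds with dopamine controls for 90 minutes at 37 degrees C. DiscoveRx reagent added for 30–60 minutes at room temperature; luminescence read, quantitative HTS format.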
SW480 rereplic: DNA re-replication induction in SW480 cells; SW480 DNA re-replication, Hoechst DNA content imaging, 48 h; Potency, µM (top dose mostly 46.1 µM), for inactives: at the highest dose re-replication activation, hits mostly activators; 340,000 compounds, 1.8% hits; AID 624297; further: potency means the concentration at half of the fitted maximal effect; % of control where 0% means no effect; nearly all actives have a fitted effect of over 55% in size
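Per well, 250 cells were exposed to pinned compound for 48 hr. Nuclear DNA was visualised with Hoechst (40 min, 37 C) and total object intensity recorded by fluorescence scanning.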
DRD3 agonist: D3 dopamine receptor (human) agonism. AID 652048. 410,000 compounds, 0.58% hits. max activation, %. D3R DiscoveRx beta-arrestin cells, luminescence, 90 min. P35462; in the data active means max activation above about 30%; further: 0% is about no effect
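Agonist-mode cell screen: cells plated at 1500/well and incubated overnight at 37 °C, then exposed to library compounds for 90 min at 37 °C. Detection reagent was added for 30–60 min at room temperature, and luminescence was read.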
KB-V1 MDR tox: kills drug-selected multidrug resistant KB-V1 cells. KB-V1 MDR cells viability, CellTiter-Glo, 72 h. Potency, µM (top dose mostly 46.1 µM), usual class: cytotoxic. 400,000 compounds, 3.4% hits. AID 1347076; further: potency means the concentration at half of the fitted maximal effect; on the % scale 0 is the no-effect control and ±100 the full control effect; nearly all actives have a fitted effect of over 60% in size
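Cells of the MDR subline KB-V1 are plated, dosed with compound at multiple concentrations, and incubated 72 h at 37 degrees C; CellTiter-Glo is then added and luminescence read after 10 min.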
KB-3-1 cytotox: KB-3-1 parental cell cytotoxicity. KB-3-1 viability, CellTiter-Glo ATP luminescence, 72 h. Potency, µM (highest dose often 46.1 µM), hits mostly cytotoxic. 400,000 compounds, 1.4% hits; further: potency means the concentration at half of the fitted maximal effect; on the % scale 0 is the no-effect control and ±100 the full control effect; nearly all actives have a fitted effect of over 60% in size
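Cells are dispensed, compounds pinned in, plates held at 37 °C for 72 h, then CellTiter-Glo is added and luminescence read after 10 minutes. Cell line: parental KB-3-1 in phenol-red-free DMEM, 10% FBS.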
The depositor's hits bear a star. Unless noted, the call rests on the fitted dose curve; in most records, active means well fitted curve in the direction sought with a large enough effect; inconclusive means small, poorly fitted or top-dose-only effect, or another doubt; inactive means no such curve, though single readings can be large; an effect the other way counts as inactive or inconclusive.

Screening COC(=O)C1=C(c2ccccc2)C[C@@H]2CC[C@H]1N2C(=O)NC(C)C returned MCF10A rerep 2%, D3 antag 0, SW480 rereplic 65%, DRD3 agonist -11, KB-V1 MDR tox inactive and KB-3-1 cytotox inactive.
CCOCCSc1nc2c(c(-c3cccs3)c1C#N)CC/C2=C/c1cccs1 was read as MCF10A rerep inconclusive, D3 antag -6, SW480 rereplic inconclusive, DRD3 agonist -10, KB-V1 MDR tox inactive and KB-3-1 cytotox inactive.
`CCOC(C(=O)OCC(O)CN(CC)CC)(c1ccccc1)c1ccccc1` (configuration not stated) gave MCF10A rerep -41%, D3 antag -60*, SW480 rereplic -4%, DRD3 agonist -5, KB-V1 MDR tox inactive and KB-3-1 cytotox inactive.
Screening C[n+]1c2ccccc2nc2ccc(NCCO)cc21 returned MCF10A rerep -2%, D3 antag -54*, SW480 rereplic inconclusive, DRD3 agonist -23, KB-V1 MDR tox inconclusive and KB-3-1 cytotox inconclusive.
For Clc1ccc(C(c2ccc(Cl)cc2)n2cc[n+](CC(OCc3ccc(Cl)cc3Cl)c3ccc(Cl)cc3Cl)c2)cc1 (configuration not stated) the results were MCF10A rerep 5.2µM*, D3 antag 13, SW480 rereplic -27%, DRD3 agonist -21, KB-V1 MDR tox inconclusive and KB-3-1 cytotox inconclusive.
Screening C[N+]1([O-])[C@@H]2CC[C@H]1CC(OC(=O)C(CO)c1ccccc1)C2 (some centres not stated) returned DRD3 agonist -5.
Screening CN1CCN(c2ccc3c(c2)S(=O)(=O)c2ccccc2C3=O)CC1 returned MCF10A rerep 27%, D3 antag -8, SW480 rereplic -1%, DRD3 agonist -21, KB-V1 MDR tox inactive and KB-3-1 cytotox inactive.
Screening Cc1nc2ccccc2n1C1CCN(Cc2nnnn2CCc2ccccc2)CC1 returned MCF10A rerep 9%, D3 antag -1, SW480 rereplic -2%, DRD3 agonist 1, KB-V1 MDR tox inconclusive and KB-3-1 cytotox inactive.
Screening NC1CCc2cc(O)c(O)cc2C1 (configuration not stated) returned MCF10A rerep -1%, D3 antag 59, SW480 rereplic -9%, DRD3 agonist 141*, KB-V1 MDR tox inactive and KB-3-1 cytotox inactive.
For CCn1c(C)[n+](CC(O)COCC2CC=CCC2)c2ccccc21 (configuration not stated) the results were MCF10A rerep inconclusive, D3 antag 8, SW480 rereplic -5%, DRD3 agonist -11, KB-V1 MDR tox inactive and KB-3-1 cytotox inactive.
For CCOC(=O)[C@]12Cc3ccc(C)cc3[C@H]1N(C1CCCCC1)C(=O)c1ccccc12 the results were D3 antag -73*, DRD3 agonist -9, KB-V1 MDR tox 2.3µM* and KB-3-1 cytotox 1.2µM*.
`Cc1ccc2nc(-c3ccncc3)cc(C(=O)N3CCC4(CC3)OCCO4)c2c1` gave MCF10A rerep 9%, D3 antag 0, SW480 rereplic -4%, DRD3 agonist 9, KB-V1 MDR tox inactive and KB-3-1 cytotox inactive.
For C=CCn1c(O)c(/C(C)=N/N2CCCCC2)c(=O)[nH]c1=O the results were MCF10A rerep -14%, D3 antag 4, SW480 rereplic -37%, DRD3 agonist 4, KB-V1 MDR tox inconclusive and KB-3-1 cytotox inactive.
For CCOc1ccc(CN2CCCC(C(=O)c3ccccc3OC)C2)cc1 (configuration not stated) the results were MCF10A rerep inconclusive, D3 antag -81*, SW480 rereplic 4%, DRD3 agonist -23, KB-V1 MDR tox inactive and KB-3-1 cytotox inactive.
For CC(C)NCC(O)c1ccc(C2CCCC2)cc1 (configuration not stated) the results were MCF10A rerep 12%, D3 antag -14, SW480 rereplic -23%, DRD3 agonist -15, KB-V1 MDR tox 23µM* and KB-3-1 cytotox inactive.
`C=CCC1([C@H](C)CCC)C(=O)NC(=O)NC1=O` gave DRD3 agonist -13.
